# According to PubChem BioAssay (Tox21):
# Results filed as inconclusive are left out. The source made the active and inactive calls. Calls follow the shape of the full dose curve.
# Assay: qHTS assay to identify small molecule agonists of the endoplasmic reticulum stress response signaling pathway - cell viability counter screen (AID 1159517); also: nearly all actives have a fitted effect of over 50% in size
# Conditions: ESRE-bla HeLa viability, CellTiter-Glo luminescence, 5 h; series mostly up to 61 µM; activity change, negative = cytotoxicity: at the top concentration
# Source text: U.S. Tox21 Program National Center for Advancing Translational Sciences [NCATS] NIH Chemical Genomics Center [NCGC] U.S. Environmental Protection Agency [EPA] National Institutes of Environmental Health Sciences [NIEHS] National Toxicology Program [NTP] U.S. Food and Drug Administration [FDA] Tox21 Assay Overview: Endoplasmic Reticulum (ER) plays an important role in cellular signaling, protein folding/maturation, stress response, lipid biosynthesis, calcium storage and release etc. Under stress conditions, proteins in ER misfold or unfold, and leading to the expression of ER stress responsive genes. ER stress has been associated with a variety of pathophysiological conditions such as cancer, inflammation, neurodegenerative diseases, diabetes, ischemic heart disease etc. To identify the compounds that induce ER stress response, an ER stress reporter cell line, CellSensor ESRE-bla HeLa (Life Technologies, Carlsbad, CA) containing a beta-lactamase reporter gene under control of the Endoplasmic reticulum Stress Response Element (ESRE) was used to screen Tox21 10K compound library. The cytotoxicity of the Tox21 compound library against the ESRE-bla HeLa cell line was tested in parallel by measuring cell viability using the CellTiter-Glo assay in the same wells.
# Tox21 Assay Protocol Summary: ESRE-bla HeLa cells were dispensed at 1,500 cells/6 uL of assay medium per well into black wall/clear-bottom 1536-well plates using a Multidrop Combi (ThermoFisher Scientific, Waltham, MA) dispenser. After the assay plates were incubated at 37 C and 5% CO2 for an overnight, 23 nL of compounds dissolved in DMSO, positive controls or DMSO only was transferred to the assay plate by a Pintool station (Kalypsys, San Diego, CA). The assay plates were incubated at 37 C and 5% CO2 for 5 hr. One uL of LiveBLAzer B/G FRET substrate (Life Technologies) was added using a FRD (Flying Reagent Dispenser, Aurora Discovery, San Diego, CA) and the plates were incubated at room temperature for 2 hr. Fluorescence intensity (405 nm excitation, 460 nm and 530 nm emissions) was measured using an Envision plate reader (PerkinElmer, Shelton, CT). For cytotoxicity, 4 ul/well of CellTiter-Glo reagent was added into the assay plates using an FRD. After 30 min incubation at room temperature, the luminescence intensity was measured using a ViewLux plate reader (PerkinElmer).
# % is scaled to controls: 0 for no effect and ±100 for the full control effect.
SMILES,outcome,"activity change, negative = cytotoxicity"
C#CC(C)(C)NC(=O)c1cc(Cl)cc(Cl)c1,inactive,–
CCC(C)(CC)c1cc(NC(=O)c2c(OC)cccc2OC)on1,inactive,–
CC(C)C#N,inactive,–
Nc1c(Cl)c(Cl)nc(C(=O)O)c1Cl,–,2.36% (inactive)
CCCCCCCCCl,inactive,–
CN(N=O)c1ccccc1,–,18.7% (inactive)
CC(C)(Cl)Cl,inactive,–
CC(C)C1(C)N=C(c2nc3ccccc3cc2C(=O)O)NC1=O (stereo not given),–,1.91% [at 78.8 µM] (inactive)
c1ccc2c(c1)Oc1ccccc1O2,inactive,–
COC(=O)NS(=O)(=O)c1ccc(N)cc1,inactive,–
CCN(CC)CCO,inactive,–
CC(C)(C)C(O)(CCc1ccc(Cl)cc1)Cn1cncn1 (stereo not given),inactive,–
CCNc1nc(NC(C)C)nc(SC)n1,inactive,–
BrCCBr,–,7.68% (inactive)
CC(C)OC(=O)Nc1cccc(Cl)c1,inactive,–
CON(C)C(=O)Nc1ccc(Cl)c(Cl)c1,–,3.38% (inactive)
NCC(O)c1ccc(O)cc1 (stereo not given),inactive,–
CC(C)(C)OOC(=O)c1ccccc1,inactive,–
CCCC1COC(Cn2cncn2)(c2ccc(Cl)cc2Cl)O1 (stereo not given),inactive,–
ClCCBr,inactive,–

SMILES,outcome,"activity change, negative = cytotoxicity"
OC(O)C(Cl)(Cl)Cl,–,2.4% (inactive)
COCCl,–,-6.21% (inactive)
CCCN(CCC)c1c([N+](=O)[O-])cc(C(F)(F)F)cc1[N+](=O)[O-],inactive,–
CCOP(OCC)OCC,–,-10.9% [at 78.8 µM] (inactive)
CCCCCCCCCCCC#N,inactive,–
CCOP(=S)(OCC)SCCSCC,inactive,–
Cc1[nH]c(=O)n(C(C)(C)C)c(=O)c1Cl,–,1.23% (inactive)
C=C(C)CCl,inactive,–
CCCN(CCC)N=O,inactive,–
c1cc2c3c(cccc3c1)CC2,inactive,–
CC(NC(C)(C)C)C(=O)c1cccc(Cl)c1 (stereo not given),inactive,–
CCNc1nc(NC(C)(C)C)nc(SC)n1,inactive,–
Nc1ccc(Cc2ccc(N)cc2)cc1,inactive,–
O=C(NC(=O)c1c(F)cccc1F)Nc1cc(Cl)c(OC(F)(F)C(F)C(F)(F)F)cc1Cl (stereo not given),inactive,–
c1ccc2c(c1)oc1ccccc12,inactive,–
O=c1ccc(=O)[nH][nH]1,inactive,–
O=C(O)c1ccccn1,–,-0.011% [at 78.8 µM] (inactive)
O=Cc1cccc(Oc2ccccc2)c1,inactive,–
Clc1cccc(Cl)c1Cl,inactive,–
O=c1[nH]c2ccccc2c(=O)o1,inactive,–
